Screens deposited in PubChem BioAssay by several laboratories.
Only some compounds are listed: those with a hit (about 2.3% of all), similar ones and a draw of the others.
Mcl1-Noxa inh – Mcl-1/Noxa interaction inhibition; AID 1022; Q07820; TR-FRET Mcl-1/Noxa peptide binding, 2 h; inhibition, % at 21.7 µM; 220,000 compounds, 1.5% hits;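 active = compounds that cut the protein-peptide binding signal by more than 50% relative to plate controls in a single-dose test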;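 note: His-tagged Mcl-1 with rhodamine Noxa BH3 peptide and terbium anti-His antibody; 0% = Mcl-1 plus Noxa peptide wells and 100% = peptide-only wells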
GLD-1 RNA inh – GLD-1-TGE RNA interaction inhibition (C. elegans). 320,000 compounds, 0.44% hits. AID 2280. Q17339. purified GLD-1 + fluorescein TGE RNA, fluorescence polarization. inhibition, % at 5.96 µM;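 active = percent inhibition above a per-plate cutoff, the plate mean of test compounds plus 3 SD, cut at about 30% in these data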;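 note: 0% = DMSO wells with GLD-1 and probe and 100% = wells lacking GLD-1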
Target sequence (Q17339 whole entry, looked up): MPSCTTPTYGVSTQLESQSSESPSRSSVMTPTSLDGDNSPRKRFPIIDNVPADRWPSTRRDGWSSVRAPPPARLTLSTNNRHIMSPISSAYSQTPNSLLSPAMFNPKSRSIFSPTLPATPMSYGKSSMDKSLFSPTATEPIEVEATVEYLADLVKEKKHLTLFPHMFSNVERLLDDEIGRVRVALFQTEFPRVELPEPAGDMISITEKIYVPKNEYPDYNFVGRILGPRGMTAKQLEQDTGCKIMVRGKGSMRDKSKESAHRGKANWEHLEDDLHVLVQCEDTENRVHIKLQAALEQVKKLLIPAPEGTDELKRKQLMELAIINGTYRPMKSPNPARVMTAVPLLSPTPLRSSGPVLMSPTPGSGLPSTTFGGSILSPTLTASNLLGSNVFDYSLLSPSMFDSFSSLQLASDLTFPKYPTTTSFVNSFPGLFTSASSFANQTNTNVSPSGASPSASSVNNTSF
MCL1-BIM inh – MCL1-BIM-BH3 interaction inhibition (human) | inhibition, % at 10.9 µM | GST-MCL1 / FITC-Bim-BH3 fluorescence polarization | AID 2057 | Q07820 | 320,000 compounds, 0.68% hits;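 active = inhibition above the mean inhibition of all tested compounds plus 3 SD, set per campaign, cut at about 40% in these data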;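 note: 0% = DMSO wells and 100% = unlabeled Bim-BH3 peptide control; higher means more loss of mP so more displacement of Bim peptide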
BCLXL inh – inhibitors of human Bcl-xL | GST-Bcl-xL / FITC-Bim BH3 peptide fluorescence polarization | inhibition, % at 10.9 µM | 320,000 compounds, 0.7% hits;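 active = inhibition above the mean of all tested compounds plus 3 SD, cutoff set per campaign, cut at about 30% in these data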;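 note: 0% = DMSO wells and 100% = unlabeled Bim-BH3 peptide competitor; inhibitors lower millipolarization by displacing the labeled peptide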
Mcl-1 Bim block – human Bim-Mcl-1 interaction inhibition. Bead-based flow cytometry, Bim peptide-Mcl-1 binding. 190,000 compounds, 0.1% hits. inhibition, % at 10 µM; in the data active = inhibition above about 40%;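 note: 0% = no compound tracer wells and 100% = peptide blocker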
Mcl1-Bid inh – Mcl-1/Bid interaction inhibition; Q07820; TR-FRET Mcl-1/Bid-Dy647 peptide binding, 1536-well; inhibition, % at 21.7 µM; 220,000 compounds, 0.97% hits;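 active = compounds that cut the binding signal by more than half at the single screening dose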;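 note: His-tagged Mcl-1 with europium anti-His antibody binding Bid BH3 peptide; 0% = Mcl-1 plus peptide wells and 100% = peptide-only wells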
An asterisk follows results filed as active; . = no result given.

SMILES	Mcl1-Noxa inh	GLD-1 RNA inh	MCL1-BIM inh	BCLXL inh	Mcl-1 Bim block	Mcl1-Bid inh
CCC(C)c1ccc(NC(=S)NN2CCOCC2)cc1 (centres undefined)	-4	0	-6	2	-11	-6
O=C(C1CCC(=O)N(C2CC2)C1)N(CCO)Cc1ccccc1 (centres undefined)	.	-3	-10	5	.	.
C=CCN1C(=O)/C(=C2/Sc3ccc(OC)cc3N2C)SC1=Nc1cccc(O)c1	58*	-2	-9	-10	-1	54*
O=C(N=Nc1c(O)n(Cc2ccccc2)c2ccccc12)c1cc2ccccc2cc1O	85*	2	24	10	4	56*
O=[N+]([O-])c1cc(Cl)cc(/C=N/NC(=S)Nc2ccc(S(=O)(=O)N3CCOCC3)cc2)c1O	85*	-6	31	17	.	67*
Cc1occc1C(=O)NNC(=S)NCc1ccccc1	22	8	11	0	60*	-67
COc1cc(/C=N/Nc2nc3ccccc3[nH]2)ccc1O	34	2	2	5	1	-15
CCOC(=O)CC(=O)CSc1nc2cc(C)ccc2cc1C	20	23	29	21	2	-7
CCCC[n+]1ccn(C2=C([O-])c3ccccc3C(=O)/C2=N\S(=O)(=O)c2ccccc2)c1	-6	5	0	1	-3	-12
O=C1CN(C(=O)CNCc2ccccc2)c2ccccc2N1	44	-4	-3	-5	.	69*
O=C(N/N=C/c1ccco1)c1cccc(N2CCCC2=O)c1	8	-2	6	4	-3	-17
COc1cc(OC)cc(C(=O)Nc2cc(-c3cn4cccnc4n3)ccc2C)c1	19	-7	-3	4	-1	-8
COc1ccc2c(=O)cc(CO)oc2c1	.	2	.	.	.	.
CC(C(=O)Nc1ccc([N+](=O)[O-])cc1Cl)N1CCN(S(=O)(=O)c2cccs2)CC1 (centres undefined)	.	1	-8	-5	.	.
COc1ccc2c3c(cccc13)N(C)N=C2C	87*	42*	87*	97*	18	-46
C=CCn1cc(C(=O)NCCCN(CC)CC)c(=O)c2cc(S(=O)(=O)N3CCC(C)CC3)ccc21	.	1	1	2	.	.
CCC(/C=C1\Sc2ccc(OC)cc2N1CCO)=C\c1sc2ccc(OC)cc2[n+]1CCO	-97	-29	21	15	42*	-94
COC(=O)c1ccc(OC(=O)CCN2C(=O)C3C4c5ccccc5C(c5ccccc54)C3C2=O)cc1 (centres undefined)	10	8	1	4	-10	52*
Cc1ccc2nsnc2c1NC(=O)c1ccc(-c2cc(Cl)ccc2Cl)o1	51*	2	2	2	2	31
COc1cccc(Nc2nc(-c3sc(NC(=O)c4ccccc4)nc3C)cs2)c1	20	1	-11	-1	-5	-43
CCOC(=O)N1CCN(CC(=O)c2ccc(O)cc2O)CC1	.	41*	2	6	.	.
Cc1cc(C(=O)N2CCOCC2)n(-c2ccccc2)n1	20	17	15	21	0	51*
CC(C)(C)c1nc2ccccc2c2nnc(SCC(=O)Nc3nc4ccccc4s3)n12	26	8	-3	-1	2	71*
COc1ccc(OC(=O)CCN2C(=O)C3C4C=CC(C4)C3C2=O)cc1 (centres undefined)	5	6	9	4	-4	-45
CN(CC(=O)Nc1ccc(F)cc1)C(=O)CCc1nc2ccccc2c(=O)[nH]1	.	0	6	12	.	.
SMILES	Mcl1-Noxa inh	GLD-1 RNA inh	MCL1-BIM inh	BCLXL inh	Mcl-1 Bim block	Mcl1-Bid inh
O=C(CN1CCN(c2ccc(O)cc2)CC1)Nc1cc(S(=O)(=O)N2CCCCC2)ccc1Cl	69*	3	22	25	1	-60
COc1ccc(/C=C/C(=O)C(C(N)=O)=C2SCCS2)cc1	20	-8	8	9	17	-9
Cc1cc(C(=O)N/N=C/c2cc(N=Nc3ccccc3)ccc2O)n[nH]1	95*	3	27	-2	0	25
O=C(O)c1ccc(N/N=C/C2=C(N3CCOCC3)C(=C\c3ccccc3)/CC2)cc1	75*	-2	-23	-24	.	-81
CCC(CC)c1nnc(NC(=O)CSCC(=O)Nc2cc(C)on2)s1	.	5	4	3	.	.
CCOC(=O)C1=C(CSc2nc(C)cc(C)c2C#N)OC(N)=C(C#N)C1c1ccccc1 (centres undefined)	12	0	-1	10	-4	-14
O=c1cc(/N=C/c2coc3c(ccc4ccccc43)c2=O)[nH]c(=S)[nH]1	74*	2	22	14	-14	-85
COc1ccc(N2CCN(C(=O)CCc3nnc4ccc(N5CCCC5)nn34)CC2)cc1	.	-1	4	2	.	.
CCc1ccc(CNC(=O)C2CCCN(S(=O)(=O)N(CC)c3ccccc3)C2)cc1 (centres undefined)	.	-4	7	3	.	.
O=c1[nH][nH]c2c(N=Cc3ccccc3O)ccc(F)c12	95*	.	.	.	.	-157
COCCN(CC(=O)NC1CCCCC1)C(=O)/C=C/C(=O)c1ccc(OC)cc1O	66*	.	.	.	-8	33
Cc1ccccc1NS(=O)(=O)c1cc(C(=O)N2CCCC2)ccc1C	3	-2	0	48*	-3	-16
COc1ccc(N2CCN(C(CNS(=O)(=O)c3ccc4c(c3)OCCO4)c3ccco3)CC2)cc1 (centres undefined)	27	-1	-2	-1	52*	-29
NC(=S)N/N=C/c1ccc(C(F)(F)F)cc1	14	2	11	5	0	-99
OC1(C#CCN2CCCC2)CCCCC1	.	-3	8	-4	.	.
Cc1ccc(Cl)cc1NC(=O)COC(=O)c1ccc(COc2ccc3c(C)cc(=O)oc3c2)cc1	-1	1	-17	-9	-2	57*
COCCn1c(SCC(=O)Nc2ccccc2F)nnc1-c1ccoc1C	.	2	6	5	.	.
CC1C(c2ccccc2)N(C)CCC12NC(=O)NC2=O (centres undefined)	-17	1	6	-3	0	88*
CCOc1ccc(OCC)c(NC(=O)CN2CCN(c3ccc(C)cc3C)CC2)c1	18	-5	-1	0	-5	51*
Cn1c2c(c(=O)n(C)c1=O)C(c1ccc(Br)cc1)C(C#N)=C(N)N2 (centres undefined)	.	2	-3	1	.	.
Cc1cccc(NC(=O)c2ccc(S(=O)(=O)N3CCCC3)cc2)c1C	.	0	11	3	.	.
O=C(NCc1ccco1)c1cc2c(s1)CSC2	79*	2	37	21	-1	-24
CN(Cc1ccc(F)cc1)S(=O)(=O)c1nnc(NC(=O)c2ccccc2)s1	.	-1	2	4	.	.
Cc1ccc(S(=O)(=O)N2CCCOC2CNC(=O)C(=O)NCc2ccccc2C)cc1 (centres undefined)	.	-8	-4	4	.	.
Cc1ccc(C2(C)NC(=O)N(CC(=O)Nc3ccc(Cl)c(S(=O)(=O)N4CCCCC4)c3)C2=O)cc1 (centres undefined)	.	-2	-15	-8	.	.
COc1ccc(/C=N/NC(=O)c2ccc(NC(=O)c3cccc([N+](=O)[O-])c3)cc2)c(OC)c1	67*	3	10	-1	0	28
CC1=CC(c2ccccc2)n2nc(NC(=O)CCC(=O)O)nc2N1 (centres undefined)	4	7	0	2	.	-8
